Reference: PubChem BioAssay (NCATS)
Results filed as inconclusive are left out. Active and inactive are the calls of the source. Unless noted, the call rests on the fitted dose curve; in most records, active means well fitted curve in the direction sought with a large enough effect; inconclusive means small, poorly fitted or top-dose-only effect, or another doubt; inactive means no such curve, though single readings can be large; an effect the other way counts as inactive or inconclusive.

Legend:
[1] = target: Cytochrome P450 3A4 (Homo sapiens) (UniProt P08684); test: qHTS Assay for Activators of Cytochrome P450 3A4 (AID 885); further: nearly all actives have a fitted effect of over 65% in size
In short: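 20nM CYP3A4 + 25uM Luciferin-PPXE (=KM), 200mM KPO4; cpd 10 min RT; NADPH regen, 60 min RT; stop w/ detection buffer, 20 min; luminescence. Normalized to 57 uM ketoconazole.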

[2] = Confirmatory qHTS for small molecule stabilizers of the endoplasmic reticulum resident proteome: Secreted ER Calcium Modulated Protein (SERCaMP) assay (AID 1508628); further: potency means the concentration at half of the fitted maximal effect; nearly all actives have a fitted effect of over 40% in size
In short: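 SH-SY5Y cells stably expressing GLuc-SERCaMP, treated 16 h with compound (primary 1.53, 7.67, 38.3 uM; confirmation 11 concentrations, up to 76.6 uM), then 100 nM thapsigargin for 4 h. Secreted Gaussia luciferase in medium read by coelenterazine luminescence.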

[3] = NS1 protein of Zika virus - qHTS assay to identify small molecule inhibitors in human HEK 293 cells (AID 1347053); further: nearly all actives have a fitted effect of over 55% in size
In short: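 HEK 293 cells, seeded 20 h at 37 C, were pretreated with compound 1 h, then infected with ZIKV MR766 (MOI = 0.5) for 24 h. NS1 was read by TR-FRET with two anti-NS1 antibodies, normalized to uninfected and infected wells.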

[4] = qHTS of pediatric cancer cell lines to identify multiple opportunities for drug repurposing: Primary screen for TC32 cells (AID 1347089); further: nearly all actives have a fitted effect of over 60% in size
In short: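 In the primary qHTS, MIPE compounds were tested at 11 concentrations (0.78 nM to 46 µM) and NPC compounds at 8 (0.59 nM to 46 µM) on TC32 cells for 48 h. CellTiter-Glo luminescence gave viability.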

[5] = qHTS of pediatric cancer cell lines to identify multiple opportunities for drug repurposing: Primary screen for Saos-2 cells (AID 1347097); conditions: Saos-2 viability, CellTiter-Glo ATP luminescence, 48 h; further: potency means the concentration at half of the fitted maximal effect; nearly all actives have a fitted effect of over 40% in size
In short: (§1)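 ATP-based luminescence (CellTiter-Glo) quantifies viability after a 48-hour exposure. Compounds are dosed across 8 or 11 final concentrations; DMSO and 2.3 µM bortezomib serve as controls.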

[6] = qHTS of pediatric cancer cell lines to identify multiple opportunities for drug repurposing: Primary screen for NB1643 cells (AID 1347099); further: nearly all actives have a fitted effect of over 50% in size
In short: as §1

[7] = qHTS of pediatric cancer cell lines to identify multiple opportunities for drug repurposing: Primary screen for OHS-50 cells (AID 1347103); conditions: OHS-50 osteosarcoma viability, CellTiter-Glo luminescence, 48 h; further: potency means the concentration at half of the fitted maximal effect; nearly all actives have a fitted effect of over 40% in size
In short: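 Cells (500-1,000/well) rested 5 h, then received compounds for 48 h; metabolically active cells were measured by CellTiter-Glo luminescence. Final concentrations spanned up to 46 µM (MIPE, 11-point) or 0.59 nM-46 µM (NPC, 8-point) in primary screens, 11-point in follow-ups.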

[8] = qHTS of pediatric cancer cell lines to identify multiple opportunities for drug repurposing: Primary screen for RD cells (AID 1347104); conditions: RD rhabdomyosarcoma viability, CellTiter-Glo luminescence, 48 h; further: potency means the concentration at half of the fitted maximal effect; nearly all actives have a fitted effect of over 55% in size
In short: as §1

[9] = qHTS to identify inhibitors of the type 1 interferon - major histocompatibility complex class I in skeletal muscle: primary screen against the NCATS Pharmaceutical Collection (AID 1347407);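 further: luminescence of HiBiT knocked into endogenous HLA-B as interferon-induced MHC class I level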
In short: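 HLA-B HiBiT myoblasts, dexamethasone-free growth medium + 4 ng/ml IFN-b; compounds pinned 1 h after seeding, […] from 46 uM; 24 h, 37 C, 5% CO2; lytic HiBiT detection, 10 min RT, luminescence.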

[10] = target: Protein phosphatase 1D (Homo sapiens) (UniProt O15297); test: RapidFire Mass Spectrometry qHTS Assay for Modulators of WT P53-Induced Phosphatase 1 (WIP1) (AID 1347424);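 further: amount of dephosphorylated VEPPL-S-QETFS peptide product formed by WIP1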
In short: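 WIP1 (10 nM final) was preincubated 1 h at room temperature with compounds in Tris-HCl pH 7.5, 30 mM MgCl2, TCEP, EGTA, BSA; 2 uM VEPPL-pS-QETFS phosphopeptide was added for 5 min, quenched with formic acid, and dephosphorylated product quantified by RapidFire MS.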

[11] = target: Protein phosphatase 1D (Homo sapiens) (UniProt O15297); test: Rhodamine-PBP qHTS Assay for Modulators of WT P53-Induced Phosphatase 1 (WIP1) (AID 1347425)
In short: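 Read-out: Rhodamine-PBP fluorescence (ex 525/em 598 nm) for released Pi, read each minute for 11 min after adding 10 uM VEPPL-pS-QETFS; signal taken as f1 minus pre-substrate f0. Enzyme 5 nM WIP1 with 1 hr room-temperature compound preincubation.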

[12] = A High-Content qHTS Against Drug Library for the Identification of Small Molecules that Inhibit DYT1 Early Onset Primary Dystonia-Associated Cell Pathology (AID 1645839; calls by dose curve)
In short: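 Readout: %pathology, the punctate EGFP-TorsinA distribution from imaging, as the primary channel and cell count as the toxicity counterscreen. HEK293 Flp-In cells expressing delE TorsinA were induced with tetracycline and treated with compound for 48 h.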

MCC-13 = test: qHTS assay to identify novel small-molecules to repurpose for Merkel cell carcinoma treatment (AID 1296009); conditions: MCC and control cell lines, CellTiter-Glo viability, 72 h; series mostly up to 46 µM; further: nearly all actives have a fitted effect of over 60% in size
In short: (§2)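 qHTS format: cells treated with library compounds in DMSO across 8 (NPC) or 11 (MIPE) concentrations. Readout after 72 hr at 37 degree celsius was CellTiter-Glo luminescence.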

MCC-26 = test: as above; conditions: MCC and control cell lines, CellTiter-Glo viability, 72 h; series mostly up to 46 µM
In short: as §2

[13] = Cell Viability - BJ (AID 421; calls by dose curve;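 further: potency means the concentration at half of the fitted maximal effect; cells exposed to compound for 40 hours at 37 °C before readout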); conditions: BJ fibroblast viability, qHTS
In short: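 Luminescent ATP signal (CellTiter-Glo, 20 min at room temperature) served as the read-out of viable BJ cells after 40 hours of compound treatment. Responses were scaled between DMSO and 100 uM tamoxifen, and AC50 values were obtained by Hill modeling.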

[14] = Cell Viability - Jurkat (AID 426;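 active means dose-dependent loss of cell ATP signal giving a full or clear fitted curve, ranked by lower potency value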;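 further: potency means the concentration at half of the fitted maximal effect; cells exposed to compound for 40 hours at 37 °C before ATP read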); conditions: qHTS
In short: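 qHTS, 1536-well; Jurkat E6-1, 5000 cells/well, complete medium; cpd 40 hr, 37 °C; CellTiter-Glo 20 min RT; luminescence. AC50 by Hill fit.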

[15] = Cell Viability - Hek293 (AID 427;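 active means compounds whose dose-response curve shows a full or clear partial loss of cell viability, called from curve shape rather than a numeric limit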;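 further: potency means the concentration at half of the fitted maximal effect; cells exposed to compound for 40 hours at 37 °C before reading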); conditions: qHTS
In short: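 Luminescent ATP read-out (CellTiter-Glo, 20 min RT) after 40 hr compound exposure at 37 °C in complete medium. Signal normalized to DMSO (basal) and 100 uM tamoxifen (100% inhibition); concentration-response fitted with the standard Hill equation to give AC50.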

[16] = Cell Viability - HepG2 (AID 433; calls by dose curve;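 further: potency means the concentration at half of the fitted maximal effect; potency for ATP loss meaning cytotoxicity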); conditions: qHTS
In short: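 ATP luminescence (CellTiter-Glo) after 40 h compound exposure, 37 °C, HepG2, 1500 cells/well, complete medium. Normalized: DMSO = basal, 100 uM tamoxifen = 100% inhibition. AC50 via standard Hill equation.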

[17] = Cell Viability - MRC5 (AID 434; calls by dose curve;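 further: potency means the concentration at half of the fitted maximal effect; cells exposed to compound for 40 hours at 37 °C; potency reflects cytotoxicity seen as loss of intracellular ATP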); conditions: MRC5 lung fibroblast viability, qHTS
In short: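 MRC5 normal human lung fibroblasts (1500/well) were treated with compounds for 40 hr at 37 °C in complete medium, and viable cells were measured as intracellular ATP by CellTiter-Glo luminescence. AC50 came from Hill fits, normalized to DMSO and 100 uM tamoxifen.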

[18] = Cell Viability - SK-N-SH (AID 435; calls by dose curve; further: potency means the concentration at half of the fitted maximal effect); conditions: SK-N-SH neuroblastoma cell viability qHTS
In short: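 CellTiter-Glo ATP luminescence, 20 min RT read; cells pre-plated 5 hr, compound 40 hr at 37 °C, 1500 cells/well, complete medium. Normalized DMSO = 0, 100 uM tamoxifen = 100% inhibition; Hill-fit AC50.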

Measured: Potency

Chain of Protein phosphatase 1D (Homo sapiens) (O15297 whole entry, looked up): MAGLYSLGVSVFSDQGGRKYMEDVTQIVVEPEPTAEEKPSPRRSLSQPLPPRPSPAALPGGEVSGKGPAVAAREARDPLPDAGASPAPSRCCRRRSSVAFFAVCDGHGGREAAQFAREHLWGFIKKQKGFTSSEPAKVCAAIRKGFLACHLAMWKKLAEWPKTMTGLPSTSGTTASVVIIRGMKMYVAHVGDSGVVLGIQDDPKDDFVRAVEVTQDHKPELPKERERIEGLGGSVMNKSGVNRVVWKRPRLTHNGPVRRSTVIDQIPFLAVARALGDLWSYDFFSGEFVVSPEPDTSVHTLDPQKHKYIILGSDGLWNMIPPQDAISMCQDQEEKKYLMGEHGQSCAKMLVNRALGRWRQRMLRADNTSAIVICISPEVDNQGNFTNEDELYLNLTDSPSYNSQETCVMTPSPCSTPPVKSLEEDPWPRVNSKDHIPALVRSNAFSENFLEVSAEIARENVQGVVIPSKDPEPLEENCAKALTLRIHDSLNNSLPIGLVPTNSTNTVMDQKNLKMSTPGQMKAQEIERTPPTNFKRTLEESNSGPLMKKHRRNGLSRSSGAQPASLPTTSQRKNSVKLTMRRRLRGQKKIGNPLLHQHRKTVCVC
Chain of Cytochrome P450 3A4 (Homo sapiens) (P08684 whole entry, looked up): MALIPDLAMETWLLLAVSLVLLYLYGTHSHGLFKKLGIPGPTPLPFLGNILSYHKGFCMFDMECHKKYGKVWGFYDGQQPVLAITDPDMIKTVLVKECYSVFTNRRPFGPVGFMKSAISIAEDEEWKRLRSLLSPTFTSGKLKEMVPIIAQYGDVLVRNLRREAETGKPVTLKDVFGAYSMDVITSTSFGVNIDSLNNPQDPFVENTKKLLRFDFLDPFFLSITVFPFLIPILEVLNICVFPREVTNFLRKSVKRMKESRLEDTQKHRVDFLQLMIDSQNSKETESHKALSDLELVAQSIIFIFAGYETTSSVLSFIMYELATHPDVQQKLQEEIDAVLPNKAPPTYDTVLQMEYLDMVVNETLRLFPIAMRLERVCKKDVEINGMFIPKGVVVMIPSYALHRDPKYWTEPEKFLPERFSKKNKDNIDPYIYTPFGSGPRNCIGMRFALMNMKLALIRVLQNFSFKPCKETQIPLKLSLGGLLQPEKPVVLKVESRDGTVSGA

Oc1ccc(Nc2nc(-c3ccc(Cl)cc3)cs2)cc1
inactive: [1]
active: [2] 2 µM

CS(=O)(=O)c1ccc(-c2cn3ccccc3n2)cc1
active: [5] 16.8 µM | [7] 17.4 µM | [8] 23.7 µM
inactive: [3] | [4] | [6] | [9] | [10] | [11] | [12] | MCC-13 | MCC-26

Nc1ccc(N)c([N+](=O)[O-])c1
inactive: [13] > 92 µM | [14] > 92 µM | [15] > 92 µM | [16] > 92 µM | [17] > 92 µM | [18] > 92 µM
